Data taken from PubChem BioAssay (NCI).
The panel holds about 83,000 compounds, 20% with a hit somewhere; the sample as a whole holds those more often.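 Percent growth is the endpoint: 0 to 100 indicates growth inhibition (40 means 60% inhibition), 0 means no net growth, and negative values indicate cell death.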 A number with no mark means an inactive call. The source made the active and inactive calls. Rule for the calls: active = growth percent below 10; inactive = the rest.

How the values were obtained:
Assay in all cases: NCI-60 one-dose screen, 48 h (100 = growth as untreated, 0 = no growth, -100 = all killed)
Conditions in all cases: 10 µM unless noted
NCI-H23 lung = system: NCI-H23 lung
NCI-H226 lung = system: NCI-H226 lung
NCI-H322M lung = system: NCI-H322M lung
HOP-62 NSCLC = system: HOP-62 NSCLC
NCI-H460 lung = system: NCI-H460 lung
HOP-92 NSCLC = system: HOP-92 NSCLC
NCI-H522 lung = system: NCI-H522 lung
A549/ATCC NSCLC = system: A549/ATCC NSCLC
786-0 renal = system: 786-0 renal
COLO 205 colon = system: COLO 205 colon
DU-145 prostate = system: DU-145 prostate
K-562 leukemia = system: K-562 leukemia
MALME-3M melanoma = system: MALME-3M melanoma
MDA-MB-231 breast = system: MDA-MB-231 breast
RXF 393 renal = system: RXF 393 renal
SF-268 CNS = system: SF-268 CNS
SF-295 CNS = system: SF-295 CNS
SF-539 CNS = system: SF-539 CNS
UACC-257 melanoma = system: UACC-257 melanoma
M14 melanoma = system: M14 melanoma

CC(C(C(=O)N1CCCCC1)N1CCCCC1)N1CCCCC1 (stereo not given)
growth (NCI-H23 lung): 107% | growth (NCI-H226 lung): 109% | growth (NCI-H322M lung): 119% | growth (HOP-62 NSCLC): 96.7% | growth (NCI-H460 lung): 114% | growth (HOP-92 NSCLC): 112% | growth (NCI-H522 lung): 93.1% | growth (A549/ATCC NSCLC): 94% | growth (786-0 renal): 108% | growth (COLO 205 colon): 118% | growth (DU-145 prostate): 122% | growth (K-562 leukemia): 94.7% | growth (MALME-3M melanoma): 118% | growth (MDA-MB-231 breast): 112% | growth (RXF 393 renal): 112% | growth (SF-268 CNS): 115% | growth (SF-295 CNS): 117% | growth (SF-539 CNS): 116% | growth (UACC-257 melanoma): 101% | growth (M14 melanoma): 103%

COc1cccc(/C=N/C(=S)NC2(C)C3CCC(C3)C2(C)C)c1O (stereo not given)
growth (NCI-H23 lung): 94.7% | growth (NCI-H226 lung): 93.1% | growth (NCI-H322M lung): 73.1% | growth (HOP-62 NSCLC): 92% | growth (NCI-H460 lung): 60.2% | growth (HOP-92 NSCLC): 93.3% | growth (NCI-H522 lung): 69.7% | growth (A549/ATCC NSCLC): 74.7% | growth (786-0 renal): 88% | growth (COLO 205 colon): 89.6% | growth (DU-145 prostate): 105% | growth (K-562 leukemia): 79.4% | growth (MALME-3M melanoma): 89.8% | growth (MDA-MB-231 breast): 96.2% | growth (RXF 393 renal): 99% | growth (SF-268 CNS): 94.7% | growth (SF-295 CNS): 86.1% | growth (SF-539 CNS): 95.3% | growth (UACC-257 melanoma): 87% | growth (M14 melanoma): 64.8%

c1ccc2c(c1)Oc1cccnc1-n1nccc1-2
growth (NCI-H23 lung): 97.8% | growth (NCI-H226 lung): 77.3% | growth (NCI-H322M lung): 102% | growth (HOP-62 NSCLC): 104% | growth (NCI-H460 lung): 103% | growth (HOP-92 NSCLC): 90% | growth (NCI-H522 lung): 99.7% | growth (A549/ATCC NSCLC): 99.6% | growth (786-0 renal): 103% | growth (COLO 205 colon): 119% | growth (DU-145 prostate): 110% | growth (K-562 leukemia): 104% | growth (MALME-3M melanoma): 103% | growth (MDA-MB-231 breast): 93.5% | growth (RXF 393 renal): 107% | growth (SF-268 CNS): 102% | growth (SF-295 CNS): 108% | growth (SF-539 CNS): 106% | growth (UACC-257 melanoma): 102% | growth (M14 melanoma): 101%

NS(=O)(=O)c1ccc(CCN2C(=O)/C(=C\c3ccc(Cl)cc3)C=C2c2ccc(Oc3ccccc3)cc2)cc1
growth (NCI-H23 lung): 84% | growth (NCI-H226 lung): 72.7% | growth (NCI-H322M lung): 79.2% | growth (HOP-62 NSCLC): 95.9% | growth (NCI-H460 lung): 69% | growth (HOP-92 NSCLC): 84.7% | growth (NCI-H522 lung): 56.1% | growth (A549/ATCC NSCLC): 51.8% | growth (786-0 renal): 91.1% | growth (COLO 205 colon): 80% | growth (DU-145 prostate): 89.4% | growth (K-562 leukemia): 47.8% | growth (MALME-3M melanoma): 82% | growth (MDA-MB-231 breast): 72.9% | growth (RXF 393 renal): 70.3% | growth (SF-268 CNS): 82.7% | growth (SF-295 CNS): 77.3% | growth (SF-539 CNS): 97.7% | growth (UACC-257 melanoma): 92.4% | growth (M14 melanoma): 73.7%

O=C1OC(=O)C2C3CC(c4ccccc43)C12 (stereo not given)
growth (NCI-H23 lung): 101% | growth (NCI-H226 lung): 110% | growth (NCI-H322M lung): 107% | growth (HOP-62 NSCLC): 97.8% | growth (NCI-H460 lung): 113% | growth (HOP-92 NSCLC): 72.4% | growth (NCI-H522 lung): 105% | growth (A549/ATCC NSCLC): 91.7% | growth (786-0 renal): 102% | growth (COLO 205 colon): 97.8% | growth (DU-145 prostate): 145% | growth (K-562 leukemia): 111% | growth (MALME-3M melanoma): 101% | growth (MDA-MB-231 breast): 117% | growth (RXF 393 renal): 116% | growth (SF-268 CNS): 123% | growth (SF-295 CNS): 101% | growth (SF-539 CNS): 103% | growth (UACC-257 melanoma): 91.8% | growth (M14 melanoma): 112%

COC(=O)Nc1nc2ccc(Sc3ccccc3)cc2[nH]1
growth (NCI-H23 lung): 32.7% | growth (NCI-H226 lung): 19.9% | growth (NCI-H322M lung): 55.4% | growth (HOP-62 NSCLC): 29.4% | growth (NCI-H460 lung): 6.37% (active) | growth (HOP-92 NSCLC): 54.2% | growth (NCI-H522 lung): 13.4% | growth (A549/ATCC NSCLC): 13.4% | growth (786-0 renal): 33.7% | growth (COLO 205 colon): -14.7% (active) | growth (DU-145 prostate): 17.5% | growth (K-562 leukemia): 5.33% (active) | growth (MALME-3M melanoma): 41.9% | growth (MDA-MB-231 breast): 45.6% | growth (RXF 393 renal): 15% | growth (SF-268 CNS): 37.8% | growth (SF-295 CNS): -16.1% (active) | growth (SF-539 CNS): 0.846% (active) | growth (UACC-257 melanoma): 52.1% | growth (M14 melanoma): 8.93% (active)

CC(C)Cn1cnc2c3ccccc3nc(NCn3nc(-c4cc(Cl)cc(Cl)c4Cl)oc3=S)c21
growth (NCI-H23 lung): 80.4% | growth (NCI-H226 lung): 99% | growth (NCI-H322M lung): 91.6% | growth (HOP-62 NSCLC): 66.4% | growth (NCI-H460 lung): 110% | growth (HOP-92 NSCLC): 50.7% | growth (NCI-H522 lung): 74% | growth (A549/ATCC NSCLC): 99.9% | growth (786-0 renal): 75.5% | growth (COLO 205 colon): 97.5% | growth (DU-145 prostate): 115% | growth (K-562 leukemia): 59.6% | growth (MALME-3M melanoma): 116% | growth (MDA-MB-231 breast): 82.9% | growth (RXF 393 renal): 95% | growth (SF-268 CNS): 110% | growth (SF-295 CNS): 100% | growth (SF-539 CNS): 94.7% | growth (UACC-257 melanoma): 99.4% | growth (M14 melanoma): 79.9%
